# High-throughput results: PubChem BioAssay, National Center for Advancing Translational Sciences (NCATS)
# The list is not random: actives were taken first. Their share in the collection is about 1.8%.
# p53ts 32C tox: kills p53ts cells at the permissive temperature; H1299-p53A138V at 32C, ATP luminescence viability, 24 h; Potency, µM (doses to about 46.1 µM), without a hit: at the top dose activity change, negative = cytotoxicity, hits mostly cytotoxic; 0.93% of 130,000 active; AID 924;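 further: 0% = DMSO and -100% = full killing by reference compound; nearly all actives have a fitted effect of over 55% in size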
#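 Cells: H1299 p53ts (A138V), 600/well, pre-incubated 16–30 h at 37C. Cpd up to 46 uM, 24 h, 32C. Readout: ATPlite luminescence, 20 min RT. Normalization: DMSO vs tamoxifen 100 uM. AC50 by Hill equation.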
# p53ts 39C kill: cytotoxicity in p53ts cells at nonpermissive temperature | H1299-p53A138V viability at 39C, ATP luminescence, 24 h | Potency, µM (doses to about 46.1 µM), without a hit: top-dose activity change, negative = cell killing, actives largely listed as cytotoxic | 1.5% of 130,000 active; further: on the % scale 0 is the no-effect control and ±100 the full control effect; nearly all actives have a fitted effect of over 55% in size
# Imprint erasure: induces erasure of genomic imprints in mouse ES cells; mouse ES Peg3-LacZ reporter, beta-gal luminescence, 40 h; Potency, µM (highest dose often 60.7 µM), inactives show at the highest dose activity change, positive = activation, most hits filed as activators; 0.02% of 110,000 active; AID 1948
#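 Imprint erasure is scored as LacZ activity from the silenced maternal Peg3 allele in feeder-free female ES cells cultured 40 h with LIF. Luminescence is normalized to in-plate negative controls and fitted to the Hill equation.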
# Active calls of the source: *; u = inconclusive; x = no result given; [ ] = another dose, or the depositor's remark. The call rests on the fitted dose curve; in most records, active means well fitted curve in the direction sought with a large enough effect; inconclusive means small, poorly fitted or top-dose-only effect, or another doubt; inactive means no such curve, though single readings can be large; an effect the other way counts as inactive or inconclusive. Potency means the concentration at half of the fitted maximal effect.
SMILES,p53ts 32C tox,p53ts 39C kill,Imprint erasure
COc1cc2c(cc1O)CC[C@@H]1[C@@H]2CC[C@@]2(C)[C@H](O)CC[C@H]12,9%,u,x
Cc1cc(C)c2c(=O)cc(CSc3n[nH]c(C)n3)[nH]c2c1,16%,5%,4%[10.9 µM]
Cc1ccccc1CNC(=O)c1ccc(CN2CC(=O)N3CCCCC3C2=O)cc1 (stereo not drawn),-6%,x,x
O=C(Nc1ccc2c(c1)nc1n2CCSC1)c1ccco1,2µM*,3.2µM*,-46%
O=C(NCC1CCN(Cc2cccc(F)c2)CC1)c1cc2ccc3cccnc3c2[nH]1,-8%,-7%,-14%[10.9 µM]
O=C(Oc1ccccc1)n1c(=O)oc2ccc(Cl)cc21,8%,-14%,x
Cc1cc(C(=O)NC2=NCCS2)cs1,u,u,-60%
Oc1c(C(Nc2nc3ccccc3s2)c2ccco2)ccc2cccnc12 (stereo not drawn),0%,u,-34%
O=C(Nc1cccc(NC(=O)c2cccs2)c1)c1ccco1,-2%,-1%,-21%
CC(C)c1ccc(Cn2ccc3c4c(N)nc(NC5CC5)nc4ccc32)cc1,u,32µM*,-26%
Cc1ccc(/C=C/c2nc3ccccc3[nH]2)cc1,0.5µM*,0.5µM*,-91%[10.9 µM]
C=CCN1C(=O)C2C(C(=O)NC)C3(C)C=CC2(O3)C1C(=O)NCc1ccc(OC)cc1 (stereo not drawn),-1%,5%,-2%
CCOC(=O)N1CCN(Cc2nc3cc([N+](=O)[O-])ccc3n2C(C)C)CC1,-3%,-11%,20%[10.9 µM]
CCCC[C@H](CC)CN=C(N)NC(N)=NCCCCCCN=C(N)NC(N)=NC[C@@H](CC)CCCC,-21%[20.6 µM],13µM*,-26%[16.8 µM]
Cc1c2cnn(-c3ccccc3)c(=O)c2c(C)n1CC(=O)NCCc1ccc(Cl)cc1,-3%,-9%,-4%[10.9 µM]
O=C(COc1ccc(Cl)cc1)OCc1cc(=O)n2nc(-c3cccs3)sc2n1,0%,-8%,-8%[10.9 µM]
CCc1ccc(S(=O)(=O)Nc2cccc(-c3ccc(N4CCCCC4)nn3)c2)s1,13µM*,16µM*,-15%[10.9 µM]
CN(Cc1ccccc1)C(C(=O)NC1CCCCC1)c1ccc(Cl)cc1 (stereo not drawn),-4%,-7%,-9%[10.9 µM]
COc1ccc(-c2cnnn2-c2ccc(NC(=O)c3c(F)cccc3F)cc2)cc1,19%,2%,-4%[10.9 µM]
C=CCC1C=CC(Oc2ccc(F)cc2C)C(CO)O1 (stereo not drawn),2%[9.22 µM],2%[9.22 µM],x
Cc1ccc(-n2c(C)cc(C(=O)CSc3nncs3)c2C)cc1,13µM*,u,-28%
COc1cc(/C=C\c2ccc(OC)cc2OC)cc(OC)c1,-6%,-14%,-44%
Cc1ccc(N2C(=O)CS(=O)(=O)C23C(=O)N(Cc2ccc(Cl)cc2)c2ccccc23)cc1C (stereo not drawn),14%,13%,u
Cc1ccccc1CNC(=O)c1ccc(NC(=O)c2nsc3ccccc23)cc1,u,u,-5%[10.9 µM]
C=C(C)C1COc2cc3oc(=O)ccc3cc2O1 (stereo not drawn),-6%,-7%,-9%
SMILES,p53ts 32C tox,p53ts 39C kill,Imprint erasure
Cc1cc(NC(=O)CCC2CCCCC2)no1,-13%,-10%,x
O=C1/C(=C/Nc2ccc3c(c2)OCO3)CCc2ccccc21,4µM*,6.3µM*,-95%
O=C(Nc1nc2ccccc2s1)c1ccc(S(=O)(=O)N2CCCC2)cc1,-1%,-14%,15%[10.9 µM]
O=C(Nc1ccccn1)c1cc2ccccc2o1,4.5µM*,5µM*,x
C[C@@]12C[C@H](O)C3[C@H](CCC4=CC(=O)CC[C@]43C)[C@H]1CC[C@@H]2c1csc(N)n1 (stereo partly drawn),x,x,-25%[10.9 µM]
COc1ccc(Cc2nnc(N/N=C/c3ccc(O)cc3)[nH]c2=O)cc1OC,x,2.8µM*,x
Cn1c(=O)c2c(nc(NC3CCCCC3)n2Cc2ccccc2)n(C)c1=O,5µM*,26%,-19%
Cc1cc(C)c2sc(N3CCN(C(=O)C4CC4)CC3)nc2c1,u,7.9µM*,-14%[10.9 µM]
CCOC(=O)N/N=C1/C[C@@H](O)[C@@H](O)[C@@H]2[C@H]3C(=O)N(c4ccc(F)cc4F)C(=O)[C@@H]3CC[C@H]12,1%[9.22 µM],3%[9.22 µM],x
CC(=O)N1CCc2c(sc3c2c(=O)n(CCc2ccccc2)c(=O)n3Cc2ccc(F)cc2)C1,30%,-16%,-7%[10.9 µM]
CCOc1cccc(C2Oc3nc(SC)nnc3-c3ccccc3N2C(C)=O)c1OC (stereo not drawn),5%,-5%,-3%[10.9 µM]
CC(NC(=O)c1c2c(nc3ccccc13)C(=O)N(C1CCCCC1)C2)c1ccccc1 (stereo not drawn),-2%,-10%,-10%[10.9 µM]
N.N.N.N.N.N.N.N.N.N.N.N.N.N.O.O.[Ru].[Ru].[Ru],-13%,-4%,x
CC(C)c1ccc(C2c3c(-c4ccccc4O)n[nH]c3C(=O)N2CCc2ccccc2)cc1 (stereo not drawn),-11%,25µM*,-8%[10.9 µM]
O=C(Nc1cccc2ncccc12)c1cc2ccccc2o1,-5%,0%,-14%
NS(=O)(=O)c1cccc2cccnc12,16%,-6%,-2%
CN(C)C(=O)c1ccc(-c2nc(NCc3ccccc3)c3ccccc3n2)cc1,-9%,-15%,-33%
Cc1cccc2c1-c1sc(C(=O)NCCCN3CCN(c4ccccc4F)CC3)cc1CO2,-4%,16µM*,-19%[10.9 µM]
CCN1CCN(Cc2c(O)ccc3oc(C)c(C(=O)Nc4ccc(OC)cc4)c23)CC1,17%,18%,u
Cc1cc2nc(-c3cccc(NC(=O)C(C)C)c3C)oc2cc1C,u,0.13µM*,-12%[10.9 µM]
CCOc1ccc2nc(N3CCCC(C(=O)NCCCN4CCOCC4)C3)sc2c1 (stereo not drawn),10µM*,-29%,-19%
c1ccc(-n2nnc3c(N4CCOCC4)ncnc32)cc1,13µM*,13µM*,-85%
CCOC(=O)c1c(NC(=O)c2cc(OC)c(OC)c(OC)c2)sc2c1CCCC2,-4%,18%,-5%[10.9 µM]
Cc1cccc(CS(=O)(=O)c2ncc(Cl)c(C(=O)Nc3nc4ccc(F)cc4s3)n2)c1,16µM*,10µM*,-36%[10.9 µM]
CCOc1cccc(NC(=O)C2CC(=O)N(C)C(=Nc3cccc(OC)c3)S2)c1 (stereo not drawn),u,13µM*,-17%[10.9 µM]
SMILES,p53ts 32C tox,p53ts 39C kill,Imprint erasure
Cn1nc(C(=O)N2CCN(c3ccccc3)CC2)c2c1-c1ccccc1SC2,22%,15%,-13%[10.9 µM]
COc1cccc(CNS(=O)(=O)c2ccc(-c3cc(C(F)(F)F)on3)s2)c1,-4%,4%,3%[10.9 µM]
COc1cc(NC(=O)Cn2c(=O)cc(C)c3c(C)nn(-c4ccc(C)cc4)c32)cc(OC)c1,-5%,6%,-10%[10.9 µM]
COc1ccccc1C(=O)Oc1c(Sc2ccccc2)c(C)nn1-c1ccccc1,16µM*,-22%,-6%[10.9 µM]
Cc1cccn2c(=O)c(C(=O)N3CCN(c4ccccc4F)CC3)cnc12,4%,5%,-6%[10.9 µM]
Cc1ccccc1OCCSc1nc2ccc(NC(=O)c3cccs3)cc2s1,-6%,-15%,-13%[10.9 µM]
O=C(Nc1ccc2nc(-c3cccnc3)[nH]c2c1)c1ccco1,u,-28%,-6%
COc1ccc(-c2nc(C)c(CCNC(=O)c3ccco3)s2)cc1,0%,u,15%[10.9 µM]
Nc1ccc(F)cc1F,8%[1.84 µM],-2%,1%
CCOC(=O)C1(N(CC)CC)Sc2cc(C)ccc2NC1=O (stereo not drawn),-18%,16µM*,-30%
COc1ccc(OCC(=O)Nc2cccc(OC)c2)cc1,-11%,-6%,2%
Cc1ccc(-n2nc(C(=O)N3CCC(C)CC3)c(=O)n(C)c2=O)cc1,-12%,-7%,-6%[10.9 µM]
